# Source: PubChem (National Center for Advancing Translational Sciences (NCATS))
# MCF10A rereplic – induces DNA re-replication in MCF 10a normal breast cells; MCF 10A DNA re-replication, Hoechst nuclear intensity, 48 h; Potency, µM (doses to about 46.1 µM), for the others: at the highest dose activity, positive = re-replication, hits mostly activators; actives 2.9% (n = 350,000); AID 624296; further: potency means the concentration at half of the fitted maximal effect; % of control where 0% means no effect; nearly all actives have a fitted effect of over 50% in size
# IL-1B inflam inh – blocks inflammasome-driven IL-1 beta release. activity change, % at 57.5 µM. actives 4.7% (n = 360,000). THP-1 LPS/ATP IL-1B secretion, AlphaLISA, 16 h; hits give low values; in the data active means activity change below about -50%; inconclusive means mostly about -30% to -49%; further: on the % scale 0 is the no-effect control and ±100 the full control effect
#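 Secreted IL-1B measured by AlphaLISA bead assay after 16 h compound exposure of THP-1 cells; compounds (final up to 57.5 uM) added 1 h before LPS (250 ng/mL) and ATP (1.25 mM) stimulation; lower signal means less secretion.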
# DT40 TDP1 CPT – growth inhibition of DT40 Tdp1-/-;hTDP1 cells with camptothecin (screen for TDP1 inhibitors); Potency, µM (highest dose often 46.2 µM), for the others: at the top dose activity change, negative = growth inhibition, most hits filed as inhibitors; chicken DT40 Tdp1-/-;hTDP1 cells + 20 nM CPT, ATP luminescence, 48 h; actives 12% (n = 420,000); AID 686979; further: potency means the concentration at half of the fitted maximal effect; on the % scale 0 is the no-effect control and ±100 the full control effect; nearly all actives have a fitted effect of over 55% in size
#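 Cell growth measured by CellTiter-Glo luminescence after a minimum 48 h, 37 C compound exposure with 20 nM CPT in Tdp1-knockout DT40 cells stably expressing hTDP1, seeded 400/well; qHTS titration format.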
# Chronic BCR inh – blocks chronic active B-cell receptor signaling; ABC-DLBCL IkBa-CBG/CBR reporter, luminescence ratio, 4 h; Potency, µM (series often up to 46.1 µM), without a hit: at the top dose activity change, negative = inhibition, usual class: inhibitors; actives 0.05% (n = 340,000); AID 493014; active means well fitted inhibition curve with a large enough effect in the signal ratio, with a control signal flat, not every such curve was filed as active; inconclusive means small, poorly fitted or top-dose-only effect, or effect the other way, or a change in a side signal; the % refers to the signal ratio;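 further: potency means the concentration at half of the fitted maximal effect; plate controls were basal doxycycline-induced cells for no effect and cells given 10 µM MG132 for full effect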
#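 Concentration-response series (up to 46 uM) were applied to TMD8 dual-reporter cells for 4 h at 37C with doxycycline. Green/red ratio, after filter-overlap correction, defined %Activity; red signal alone was normalised to basal cells and zero luminescence.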
# SW480 rerep – DNA re-replication induction in SW480 cells | SW480 DNA re-replication, Hoechst DNA content imaging, 48 h | Potency, µM (series often up to 46.1 µM), for the others: at the highest dose re-replication activation, usual class: activators | actives 1.8% (n = 340,000); further: potency means the concentration at half of the fitted maximal effect; % of control where 0% means no effect; nearly all actives have a fitted effect of over 55% in size
#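 First, 250 cells per well were seeded. Next, compound or vehicle (23 nL) was pinned in, plates sat 48 hr at 37 C. Finally Hoechst was added for 40 min before fluorescence scanning.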
# DT40 TDP1 no CPT – qHTS for Inhibitors of human tyrosyl-DNA phosphodiesterase 1 (TDP1): qHTS in cells in absence of CPT; Potency, µM (doses to about 46.2 µM), inactives show at the top dose activity change, negative = growth inhibition, most hits filed as inhibitors; DT40 Tdp1-/- hTDP1 cells, no CPT, ATP luminescence, 48 h; actives 15% (n = 420,000); further: potency means the concentration at half of the fitted maximal effect; on the % scale 0 is the no-effect control and ±100 the full control effect; nearly all actives have a fitted effect of over 55% in size
#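 Growth of hTDP1-complemented DT40 Tdp1-knockout cells is measured by ATP luminescence after at least 48 hr compound exposure at 37 °C, with DMSO substituting for the 20 nM CPT used in the parallel screen.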
# * marks the source's active call; other numbers are inactive results; ? = inconclusive; . = no result shown; ! = not active in a repeat; [ ] = remark or other dose. The list is not random: actives were taken first. Their share in the collection is about 19%. Unless noted, the call rests on the fitted dose curve; in most records, active means well fitted curve in the direction sought with a large enough effect; inconclusive means small, poorly fitted or top-dose-only effect, or another doubt; inactive means no such curve, though single readings can be large; an effect the other way counts as inactive or inconclusive.
SMILES,MCF10A rereplic,IL-1B inflam inh,DT40 TDP1 CPT,Chronic BCR inh,SW480 rerep,DT40 TDP1 no CPT
COc1ccc(-c2ccc(SCC(=O)c3ccc(F)cc3)nn2)cc1OC,5.2%,?,?,-6.4%,0.3%,?
Cc1ccc(C(=O)O)cc1NC(=S)NC(=O)c1ccc(-c2ccccc2)cc1,-12.8%,0.4,8.8%,0.6%,-16.1%,-19.1%
CCCN(C(=O)COC(=O)CNC(=O)c1ccc2ccccc2c1)c1c(N)n(Cc2ccccc2)c(=O)[nH]c1=O,-30.2%,35.8,19.8%,7.9%,-162.9%,-7.2%
C#CCNC(=O)C[C@@H]1C[C@@]2(C(=O)OCC)CCCC=C2N(Cc2ccc3c(c2)OCO3)C1=O,.,2.9,-15.0%,.,.,-26.7%
COc1cccc(NC(=O)COC(=O)CNC(=O)C2CCCCC2)c1,-4.2%,6.4,-10.4%,?,-10.0%,0.9%
CCCCc1cc(=O)oc2c(C)c(OCC(=O)N3C[C@H]4C[C@@H](C3)c3cccc(=O)n3C4)ccc12,0.3%,-6.1,?,-1.2%,20.7%,-19.9%
Cc1ccc(C)c(C(=O)Nc2cc(C)nn2-c2nc(C)cc(C)n2)c1,?,-7.9,3.26µM*,1.1%,8.1%,5.17µM*
O=C(C=Cc1ccc2c(c1)OCO2)C1CC1,.,-9.1,1.0%,.,.,?
COCCNC(=O)C1(C)CCCN(CCOc2ccc(Cl)cc2)C1 (centres undefined),.,-1.3,?,.,.,14.6µM*
COc1cc(OC)cc(-c2c(-c3cccs3)c3cc(-c4ccc5c(c4)OCO5)ccc3n2C)c1,4.8%,-5.5,?,-1.0%,-6.1%,?
CCn1cc(C(=O)NCC(OC)OC)c(=O)c2cc(S(=O)(=O)N3CCCC3)ccc21,0.0%,2.1,-22.6%,-9.0%,-5.0%,9.1%
O=C(COC(=O)/C=C/C(=O)OCC(=O)NC12CC3CC(CC(C3)C1)C2)NC12CC3CC(CC(C3)C1)C2,5.17µM*,-93.2*,13µM*,3.0%,18.4µM*,14.6µM*
CC(=O)Nc1ccc(/C=N/Nc2nc3ccccc3[nH]2)cc1,7.1%,-94.0*,-29.8%,?,22.6%,-8.6%
COc1ccc(NC(=O)COC(=O)C23CC4CC(CC(O)(C4)C2)C3)cc1Cl,4.6%,-2.4,?,-4.7%,-8.8%,?
CCC(=O)NC(=S)Nc1ccc(NC(=O)c2cccc([N+](=O)[O-])c2C)cc1,-1.1%,-4.3,?,-0.8%,-6.7%,?
CC1(C)Cc2nc3sc4c(SCC(=O)NCc5ccco5)ncnc4c3cc2CO1,3.26µM*,0.1,2.06µM*,-1.5%,3.26µM*,2.31µM*
c1ccc(CNc2nc(NCc3cccs3)nc3ccsc23)cc1,.,-57.1*,18.4µM*,.,.,11.6µM*
COc1ccc(CC2CC(=O)N(c3ccc(C)cc3)C2=O)cc1 (centres undefined),-0.6%,-2.0,30.6%,?,1.7%,6.3%
COc1ccc(-n2ccnc(NCCc3ccccc3)c2=O)cc1OC,.,.,?,.,.,20.6µM*
O=S(=O)(NNc1ncc(C(F)(F)F)cc1Cl)c1ccccc1,-1.6%,?,16.4µM*,8.3%,-6.3%,?
CC(C)COC(=O)NCCOC(=O)Nc1cccc(Cl)c1,?,11.6,16.4µM*,7.9%,-4.5%[9.22 µM],16.4µM*
CCNc1nc(NCC)n2c(SC(C(=O)Nc3cc(Cl)cc(Cl)c3)c3ccccc3)nnc2n1 (centres undefined),?,37.6,23.1µM*,-1.3%,-10.2%,16.4µM*
COc1cccc(-c2nnc(Nc3nc4c(F)cccc4s3)o2)c1,16.4µM*,38.6,20.6µM*,?,7.4%,23.1µM*
Cc1cccn2c(=O)c(C=O)c(N3CCCCC3)nc12,0.9%,-4.9,-0.5%,5.5%,7.4%,-23.2%
Cc1cc(OCC(=O)Nc2sc3c(c2C#N)CCC(C)C3)ccc1Cl (centres undefined),.,.,-28.8%,.,.,?
SMILES,MCF10A rereplic,IL-1B inflam inh,DT40 TDP1 CPT,Chronic BCR inh,SW480 rerep,DT40 TDP1 no CPT
O=c1c(-c2ccc(Cl)cc2)nc2cnc(Nc3ccccc3)nc2n1C[C@H]1CCCO1,.,.,-14.1%,.,.,-4.0%
O=C(CN1CCOCC1)NN=Cc1ccc([N+](=O)[O-])o1,.,45.5,20.6µM*,.,.,?
O=C(NCc1ccccc1)/C(=C\c1cccc([N+](=O)[O-])c1)NC(=O)c1ccco1,.,14.8,-11.8%,.,.,4.0%
CCn1c(O)c(N=NC(=O)c2cccnc2)c2cc(Br)ccc21,3.8%,67.4,?,-4.3%,?,23.1µM*
C[C@@H]1CN([C@H](C)CO)C(=O)c2cccc(NC(=O)c3ccncc3)c2O[C@@H]1CN(C)Cc1ccc(C(=O)O)cc1,6.8%,30.0,4.8%,-0.3%,1.9%,-0.2%
CCOCCc1c(O)nc(SCCOc2ccc(C)c(C)c2)[nH]c1=O,?,19.9,1.5%,4.2%,-0.8%,-9.5%
Cc1sc(NC(=O)CN2CCCC2)nc1-c1ccc2c(c1)CCN2C(=O)c1ccc(F)cc1,4.0%,-16.0,?,-1.4%,-5.4%,18.4µM*
CCOc1ccc(CNC(=O)C2CCCN(c3nn4cc(-c5ccc(OC)cc5)nc4s3)C2)cc1 (centres undefined),.,.,16.4µM*,.,.,18.4µM*
CCOC(=O)c1cnc(Nc2ccccc2)nc1C(F)(F)F,0.0%,4.8,-20.2%,-16.6%,-32.9%,?
Cc1ccc2ccccc2c1NC(=O)CNCc1ccccc1,.,24.6,-8.4%,.,.,?
Cc1nn(Cc2ccccc2)c(C)c1NC(=O)CSc1nc(C2CC2)nc2c1cnn2-c1ccccc1,?,3.9,16.4µM*,-8.8%,14.0%,16.4µM*
COc1ccc(S(=O)(=O)NC2CCCCCC2)c(OC)c1,0.6%,71.2,-23.7%,-0.6%,-0.5%,-2.8%
O=C(CNC(=O)c1ccco1)OCC(=O)c1cccc2ccccc12,-4.2%,2.3,16.4µM*,.,-3.4%,?
COc1cc(OC)cc(-c2c(-c3cccs3)c3cc(-c4ccn[nH]4)ccc3n2C)c1,24.5%,61.0,?,2.3%,-6.2%,16.4µM*
COc1ccc(C2OC3C(CO)OC(n4cnc5c(=O)[nH]c(N)nc54)C3O2)cc1 (centres undefined),.,.,0.1%,.,.,0.0%
N#C/C(=C\c1cn(CCOc2ccccc2)c2ccccc12)C(=O)NCc1cccs1,?,0.0,-1.8%,?,16.4µM*,-18.4%
Cc1cccc(-n2c(C)cc(C(=S)N3CCOCC3)c2C)c1C,7.5%,-20.6,14.6µM*,?,-3.7%,18.4µM*
